VHR inh abs – blocks human VHR1 dual specificity phosphatase | P51452 | recombinant VHR phosphatase, pNPP absorbance | inhibition, % at 13.3 µM | actives 0.52% (n = 290,000); in the data active = inhibition above about 50%
BoNT-F LC inh – blocks Botulinum neurotoxin F light chain protease. Multiplex microsphere protease cleavage assay, flow cytometry. inhibition, % at 10 µM. actives 0.22% (n = 360,000). AID 588497; in the data active = inhibition above about 35%, passing the limit was not always enough; inconclusive = no clear call, values can overlap the other calls
BoNT A protease – BoNT A light chain protease inhibition; multiplex microsphere protease substrate cleavage, flow cytometry; inhibition, % at 10 µM; actives 0.17% (n = 360,000); AID 588499
SARS 3CLpro inh – SARS-CoV 3CLpro protease inhibition | P0C6X7 | recombinant SARS-CoV 3CLpro, quenched FRET peptide cleavage | inhibition, % at 6 µM | actives 0.14% (n = 290,000) | AID 1706; in the data active = inhibition above about 12%
Anthrax LF inh2 – inhibitors of Bacillus anthracis lethal factor protease; P15917; multiplex microsphere protease cleavage assay, LF; inhibition, % at 10 µM; actives 0.12% (n = 360,000)
Target sequence (P15917 whole entry, looked up): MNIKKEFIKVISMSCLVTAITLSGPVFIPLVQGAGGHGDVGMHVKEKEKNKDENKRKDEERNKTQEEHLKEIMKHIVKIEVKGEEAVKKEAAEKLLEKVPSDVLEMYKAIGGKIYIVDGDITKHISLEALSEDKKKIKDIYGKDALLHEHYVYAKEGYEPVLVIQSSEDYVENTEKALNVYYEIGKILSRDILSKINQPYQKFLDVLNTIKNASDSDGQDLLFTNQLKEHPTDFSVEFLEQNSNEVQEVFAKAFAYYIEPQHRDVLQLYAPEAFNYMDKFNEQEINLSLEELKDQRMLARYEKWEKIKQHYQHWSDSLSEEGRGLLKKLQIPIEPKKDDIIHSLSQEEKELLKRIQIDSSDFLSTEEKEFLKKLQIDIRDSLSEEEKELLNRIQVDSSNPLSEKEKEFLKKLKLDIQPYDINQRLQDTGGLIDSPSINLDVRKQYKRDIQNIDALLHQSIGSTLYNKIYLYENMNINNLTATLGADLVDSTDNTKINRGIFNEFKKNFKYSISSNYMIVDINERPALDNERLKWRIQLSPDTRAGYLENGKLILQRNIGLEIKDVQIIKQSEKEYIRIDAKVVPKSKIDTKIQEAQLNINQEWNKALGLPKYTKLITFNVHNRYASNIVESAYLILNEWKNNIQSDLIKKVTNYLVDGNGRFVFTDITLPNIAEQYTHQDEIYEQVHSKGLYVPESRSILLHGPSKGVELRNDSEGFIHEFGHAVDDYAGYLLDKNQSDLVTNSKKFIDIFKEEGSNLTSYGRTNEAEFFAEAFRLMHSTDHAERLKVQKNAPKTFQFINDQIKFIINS
Autofluor counter – flagged as autofluorescent in microsphere protease counterscreen; compound autofluorescence counterscreen, microsphere flow cytometry; hits give high values; fluorescence intensity (concentration not given with the values); actives 3.1% (n = 360,000); AID 624483; in the data active = fluorescence intensity above about 16000; inconclusive = no clear call, values can overlap the other calls
Numbers stand for hits; – = inactive; ? = inconclusive; · = not tested or not shown. Compounds with a hit are over-represented: about 3.9% of the library has one in this group of screens. Cut-off read from the data, not from the text of the source, unless noted: active = inhibition above about 30%; inconclusive = no clear call, values can overlap the other calls; inactive = below that.

SMILES	VHR inh abs	BoNT-F LC inh	BoNT A protease	SARS 3CLpro inh	Anthrax LF inh2	Autofluor counter
Cc1cccc(OCc2nnc(SCC(=O)N(C(C)C)C(C)C)n2Cc2ccco2)c1C	–	–	–	–	–	16236
CC1Cc2ccccc2N1C(=O)COC(=O)CCc1nc2ccccc2c(=O)[nH]1 (stereo not given)	–	–	–	–	–	–
COc1ccc(NCc2cc(=O)oc3cc(NC(C)=O)ccc23)cc1	·	–	–	–	–	–
O=C(O)CCCCCNC(=O)Cn1nnc2ccccc2c1=O	–	–	–	–	–	–
CCCc1[nH]nc2c1C(c1cc(OC)ccc1F)C(C#N)=C(N)O2 (stereo not given)	–	–	–	–	–	18896
CCOC(=O)CSc1nc2cc(C(=O)NCC3CCCO3)ccc2c(=O)n1Cc1ccco1 (stereo not given)	–	–	–	–	–	22243
O=C(N/N=C/c1cc([N+](=O)[O-])ccc1N1CCNCC1)c1ccc([N+](=O)[O-])cc1	52.1	–	–	–	–	–
Cc1cccc(NC(=S)NNC(=O)c2csc(C(C)C)c2)c1	–	–	–	–	–	–
COCCn1c(-c2ccc(OC)cc2)cnc1SCC(=O)Nc1cccc2ccccc12	–	–	–	–	–	–
CCCCNc1ccccc1C(=O)OCC(=O)Nc1ccc(S(N)(=O)=O)cc1	–	–	–	–	–	17458
O=C(c1cccc(C(F)(F)F)c1)N1CCC(O)(CS(=O)(=O)Cc2ccccc2)CC1	–	–	–	–	–	–
Cc1ccc(C(=O)/C=C/c2ccc(-c3ccccc3[N+](=O)[O-])o2)cc1	–	–	–	–	–	–
COC(=O)c1ccc(NC2c3ncccc3C(=O)N2Cc2cccs2)cc1 (stereo not given)	–	–	–	–	–	–
O=C(CCNC(=O)N1CCn2c1nc1ccccc12)NCc1ccccc1	–	–	–	–	–	–
COCc1cc(=O)[nH]c(N2CCN(Cc3ccc4c(c3)OCO4)CC2)n1	–	–	–	–	–	–
CCOC(=O)c1oc2ccccc2c1CN1CCCCC1	–	–	–	–	–	–
CCCCNC(=O)c1ccccc1C(=O)NCCCC	–	–	–	–	–	–
Nc1ccc2c(c1)-c1ccc(F)cc1C2=O	·	–	–	·	–	–
Fc1cccc2sc(N3CCCC3)nc12	–	–	–	–	–	–
O=c1c2ccc(Cl)cc2[nH]c(=S)n1Cc1cccnc1	–	–	–	–	–	21022
CS(=O)(=O)N1CCN(c2ccc([N+](=O)[O-])c(NCc3ccccc3)c2)CC1	–	–	–	–	–	–
O=C(c1ccc(Cn2cc([N+](=O)[O-])cn2)o1)N1N=C(C(F)F)CC1(O)C(F)F (stereo not given)	–	–	–	–	–	22404
Cc1cc(OCc2nn[nH]n2)c2c(-c3ccccc3)cc(=O)oc2c1	–	–	–	–	–	20272
CC(C)(C)NC(=O)CSc1nc(-c2ccccc2)c(-c2ccccc2)[nH]1	–	–	–	–	–	23364
CCN(CC)CCNC(=O)CCn1c(=S)[nH]c2cc3c(cc2c1=O)OCO3	–	–	–	–	–	–
SMILES	VHR inh abs	BoNT-F LC inh	BoNT A protease	SARS 3CLpro inh	Anthrax LF inh2	Autofluor counter
COC(=O)c1ccc(C(=O)OC)c(NC(=O)c2cnc3n(c2=O)CCS3)c1	–	–	?	–	–	16274
Cc1onc(-c2c(F)cccc2Cl)c1C(=O)Nc1cccc2nsnc12	–	–	–	–	–	22508
Cc1ccccc1OCC(=O)N(Cc1ccc(N(C)C)cc1)C1CCS(=O)(=O)C1 (stereo not given)	–	–	–	–	–	23914
Cc1cn([C@H]2C[C@H](O)[C@@H](/C=C/C(=O)NCCc3cccs3)O2)c(=O)[nH]c1=O	·	–	–	·	–	–
CCC(CC)NC(=O)COC(=O)CCC(=O)c1cccs1	52	–	–	–	–	–
CC(=O)Nc1ccc(S(=O)(=O)N2CCN(C(=O)c3cccnc3)CC2)cc1	–	–	–	–	–	23558
Cc1occc1-c1nnc(SCC(=O)Nc2nc(-c3ccccc3)cs2)o1	–	–	–	–	–	19701
C/C(=N\O)C1/C(=N/O)CC2C1C2(C)C (stereo not given)	–	–	–	–	–	23424
CN(CC(=O)O)Cc1oc(CO)cc(=O)c1O	·	–	–	·	–	–
C=CCSc1ncccc1C(=O)NCc1ccc(C)cc1	–	–	–	–	–	19941
CCn1c(=O)c(C(=O)CN2CCCc3ccccc32)c(N)n(Cc2ccccc2)c1=O	–	–	?	–	–	32189
C/C(=N\NC(=O)Cc1csc(N2CCOCC2)n1)c1ccccc1	–	–	?	–	–	21300
Cc1ccc(NC(=O)c2noc3c2CCCCC3)cc1	–	–	–	–	–	22657
COc1ccc(CN2CCN(C)CC2)cc1OCc1ccccc1	–	–	–	–	–	20197
CCOC(=O)[C@]12CCC=C1N(Cc1cccc3ccccc13)C(=O)[C@H](CC(=O)N1CCN(C(=O)C3CC3)CC1)C2	·	–	–	·	–	–
Cc1ccc(C)c(NC(=O)Cn2nnc(-c3ccc(N4CCOCC4)cc3)n2)c1	–	–	–	–	–	–
Cc1ccc(-n2cnc3cc(NCc4cccs4)ccc32)cc1	–	–	–	–	?	?
Cc1ccc(NC(=O)N[C@H](C(=O)O)C(C)C)c(C)c1	–	–	–	–	–	–
COc1ccc(-c2cc(=O)oc3cc(OC(C)C(=O)O)ccc23)cc1 (stereo not given)	–	–	–	–	–	–
CC1CN(CCCOc2ccccc2[N+](=O)[O-])CC(C)O1 (stereo not given)	–	–	–	–	–	23581
CC(C)c1ccc(C(O)c2nc3ccccc3n2C)cc1 (stereo not given)	–	?	–	–	–	–
CC(CC(=O)Nc1nnc(CC(C)(C)C)s1)c1ccccc1 (stereo not given)	–	–	–	–	–	–
CCOc1ccc(C2=Nn3cnnc3SC2)cc1	–	–	–	–	–	22944
COc1ccc(N(CC(=O)Nc2ccc(S(=O)(=O)N3CCCCC3)cc2)S(C)(=O)=O)cc1OC	–	–	?	–	–	19464
Cc1ccccc1OCC(=O)Nc1ccc(C(=O)Nc2ccccc2C(=O)O)cc1	–	–	–	–	–	–
SMILES	VHR inh abs	BoNT-F LC inh	BoNT A protease	SARS 3CLpro inh	Anthrax LF inh2	Autofluor counter
COC(=O)c1cccc(S(=O)(=O)N(Cc2ccco2)Cc2cc3cc(OC)c(OC)cc3[nH]c2=O)c1	–	–	–	–	–	–
O=C1OCCOC2CCCc3oc(C4=CCCCC4)c1c32 (stereo not given)	·	–	–	·	–	–
COCCCNC(=O)CS(=O)(=O)Cc1nc(-c2cccc(OC)c2)oc1C	–	–	–	–	–	20516
CC(=O)Nc1cc(Cl)ccc1OS(=O)(=O)c1ccc(C)cc1	–	–	–	–	–	–
COc1cc(-c2nn3c(-c4ccco4)nnc3s2)cc(OC)c1OC	–	·	·	·	·	·
COc1ccc(/C=N/NC(=O)COc2ccc(Cl)cc2Cl)cc1Cn1nc(C)cc1C	–	–	–	–	–	–
CCCCSCc1ccc(C(=O)O)o1	–	–	–	–	–	20913
CC(=O)Nc1cnn(Cc2ccc(Br)cc2)c1	–	–	–	–	–	24279

From PubChem
